In PubChem BioAssay (EPA / NIEHS) one finds outcome and AC50 data, which are given here for 40 molecules.

Active and inactive are the calls of the source. Rule for the calls: active = hit-call score of the fitted dose curve at least 0.9, where 1 is the maximum; inactive = score below 0.9.

One may read the AC50 as the concentration giving half of the maximal activity seen.

Read-out in this test: JUN Transcription Factor, JUN (gene 3725)
As to the kind of experiment: LTEA_HepaRG_JUN: Life Technologies and Expression Analysis (LTEA) Assay for JUN Transcription Factor using HepaRG (AID 2283513). To be noted: mRNA level, 48 h; actives raise or lower the signal. As to the method: LTEA_HepaRG is a cell based, multiplexed-readout assay that uses HepaRG, a human liver cell line, with measurements taken at 48 hours after chemical dosing on a 96-well plate.LTEA_HepaRG_JUN is one of 102 assay component(s) measured in the LTEA HepaRG cell culture assay. It is a marker of Cell proliferation, survival, death.Data from the assay component LTEA_HepaRG_JUN was analyzed into 1 endpoint. This assay endpoint, LTEA_HepaRG_JUN, was analyzed with bidirectional fitting relative to DMSO as the negative control and baseline of activity. Using a type of inducible reporter, measures of mRNA induction for gain or loss-of-signal activity can be used to understand regulation of transcription factor activity. To generalize the intended target to other relatable targets, this assay endpoint is annotated to the dna binding intended target family, where the subfamily is basic leucine zipper.
A total of 1060 chemcials from the ToxCast library were tested in eight-point concentration-response experiments. Cell culture and cytotoxicity assays were conducted at Thermo Fisher Scientific's Custom Services facility (Madison, WI). A single lot of human HepaRG cells (Thermo Fisher Scientific, Frederick, MD) was used for the cell culture experiments. 96-well format collagen type I coated plates of human HepaRG cells were prepared using established methods. Briefly, cryopreserved HepaRG cells were thawed, plated at a density of approximately 100,000 cells/well in HepaRG Thaw, Plate, and General Purpose media (HPRG770, Thermo Fisher Scientific), and incubated for 48 hours. 0.5% DMSO was selected as vehicle control to balance the requisite need of DMSO in HepaRG cultures to maintain differentiation (for example, baseline metabolism, proportions of hepatocytes vs. cholangiocytes), while enabling further hepatic receptor pathway activation (for example, PXR and CAR) in response to chemical exposure. 48 hours after plating, the culture medium was replaced with HepaRG Serum-Free Incudtion Media. Cells were exposed to each test chemical in duplicate and maintained in CO2 incubators for another 48 hours. Chemical plates were thawed to room temperature and 200x concentrations of treatment groups were prepared. 8-point conentration-reponse curves were made with the highest exposure at 100 uM, followed by half-log dilutions, all in 0.5% DMSO. Each test plate contained variouse controls, induction positive controls (1mM phenobarbital), cytotoxicity positive controls ([…] aflatoxin B1), vehicle controls (0.5% DMSO), and total lysis controls (0.5% DMSO). Cell morphology images were taken using an Essen IncuCyte FLR automated microscope, with six 96-well plates imaged in about 24 minutes. Images were captured and exported and JPEG files. Spent culture media was transfered to black-well plates for the LDH assay, and remaining media was sorted at -80 C for later use. Cells were treated with RLT buffer and frozen until shipped for gene expression analysis. Total RNA was isolated from the cell suspension in 75 uL of Buffer RLT (Qiagen, Germantown, MD 20874) by Quintiles/Expression Analysis (Durham, NC) using a custom isolation procedure. Total RNA from each plate well was transferred to a preamplification plate. Fluidigm's 96.96 Dynamic ArrayTM (Fluidigm, Amsterdam, the Netherlands) technology was used for gene expression analyses by quantitative reverse transcription polymerase chain reaction (qRT-PCR, performed by Quintiles/Expression Analysis, Durham, NC)89. Standard TaqManTM Assays (Applied Biosystems/ThermoFisher Scientific, Foster City, CA) were used to assess the expression of 93 genes selected based on their selectivity and sensitivity to important hepatic receptors known to be modulated by environmental chemicals; importance in human hepatocyte functionality; and hepatotoxicity. […]
For the molecule `CSC1=N[C@@](C)(c2ccccc2)C(=O)N1Nc1ccccc1`, the outcome was inactive. On to `COP(=O)(OC)C(O)C(Cl)(Cl)Cl` (stereo not given), for which the molecule was called inactive. Same read-out and setting: under `CCOP(=S)(OCC)OC(Cl)C(Cl)(Cl)Cl` (stereo not given) stands “inactive”; under `CSc1nnc(C(C)(C)C)c(=O)n1N`, “inactive”.

Consider `FC(F)C(F)(F)OCC(Cn1cncn1)c1ccc(Cl)cc1Cl` (stereo not given), for which the call was inactive. The same measure, in the same setting: under `N#CSCSC#N` stands “inactive”. On to `CC(C1CC1)C(O)(Cn1cncn1)c1ccc(Cl)cc1` (stereo not given), for which the molecule was called inactive. Still for that read-out and setting: to `C#CC(C)(C)NC(=O)c1cc(Cl)cc(Cl)c1` belongs “inactive”; to `CCOP(=S)(OCC)Oc1ccc([N+](=O)[O-])cc1`, “inactive”. On to `CC(C)N(C(=O)SCC(Cl)=C(Cl)Cl)C(C)C`, for which the molecule was called inactive. The same measure, in the same setting: under `CCCCOC(=O)[C@@H](C)Oc1ccc(Oc2ccc(C#N)cc2F)cc1` stands “inactive”; under `CN(C)NC(=O)CCC(=O)O`, “inactive”. Same read-out and setting: to `CCOP(=S)(Oc1cnc(C(C)(C)C)nc1)OC(C)C` (stereo not given) belongs “inactive”; to `COP(=O)(OC)SCn1c(=O)oc2cc(Cl)cnc21`, “inactive”; to `CCCCSP(=O)(SCCCC)SCCCC`, “inactive”. The same measure, in the same setting: to `CNc1cnn(-c2cccc(C(F)(F)F)c2)c(=O)c1Cl` belongs “inactive”; to `CCC(CC)Nc1c([N+](=O)[O-])cc(C)c(C)c1[N+](=O)[O-]`, “inactive”.

For the molecule `CCCSP(=O)(OCC)Oc1ccc(Br)cc1Cl` (stereo not given), the call was inactive. Take `CC1(C(=O)Nc2ccc(O)c(Cl)c2Cl)CCCCC1`: the molecule was classed as inactive. Same read-out and setting: under `CC(C)=CC1C(C(=O)OCN2C(=O)C3=C(CCCC3)C2=O)C1(C)C` (stereo not given) stands “inactive”. For `CC[C@H](C)[C@H]1O[C@]2(C=C[C@@H]1C)C[C@@H]1C[C@@H](C/C=C(\C)[C@@H](O[C@H]3C[C@H](OC)[C@@H](O[C@H]4C[C@H](OC)[C@@H](NC)[C@H](C)O4)[C@H](C)O3)[C@@H](C)/C=C/C=C3\CO[C@@H]4[C@H](O)C(C)=C[C@@H](C(=O)O1)[C@]34O)O2`, the AC50 was 26.5 µM (active). Regarding `Cc1nn(-c2cc(NS(C)(=O)=O)c(Cl)cc2Cl)c(=O)n1C(F)F`, the molecule was called inactive. For `CC(COc1ccc(Oc2ccccc2)cc1)Oc1ccccn1` (stereo not given), the molecule was called inactive. Same read-out and setting: to `COP(=O)(NC(C)=O)SC` (stereo not given) belongs “inactive”; to `COP(=O)(OC)OC(Br)C(Cl)(Cl)Br` (stereo not given), “inactive”; to `CCc1cnc(C2=NC(C)(C(C)C)C(=O)N2)c(C(=O)O)c1` (stereo not given), “inactive”. Still for that read-out and setting: to `O=c1ccc(=O)[nH][nH]1` belongs “inactive”. For the molecule `CCOP(=O)(SC(C)CC)N1CCSC1=O` (stereo not given), the molecule was called inactive. On the same count and under the same terms, under `CC(C)[C@H](C(=O)O[C@H](C#N)c1cccc(Oc2ccccc2)c1)c1ccc(Cl)cc1` stands “inactive”.

As to `CCOP(=S)(OCC)Oc1ccc2c(C)c(Cl)c(=O)oc2c1`, the molecule was classed as inactive.

For the molecule `CNC(=O)ON=C(SC)C(=O)N(C)C`, the result was inactive. Still for that read-out and setting: under `CCCSP(=O)(OCC)SCCC` stands “inactive”. Still for that read-out and setting: under `CNC(=O)Oc1cccc2c1OC(C)(C)O2` stands “inactive”; under `CN1COCN(Cc2cnc(Cl)s2)C1=N[N+](=O)[O-]`, “inactive”. Same read-out and setting: under `CCC(=NOC/C=C/Cl)C1=C(O)CC(C2CCOCC2)CC1=O` (stereo not given) stands “inactive”; under `CC(Oc1cccc(Cl)c1)C(=O)O` (stereo not given), “inactive”; under `CCOC(=O)COc1cc(-c2nn(C)c(OC(F)F)c2Cl)c(F)cc1Cl`, “inactive”. Consider `CCCCOC(=O)c1ccccc1C(=O)O`, for which the molecule was classed as inactive.

With `CCNc1nc(Cl)nc(NC(C)(C)C#N)n1`, the result was inactive.

As for `C[N+]1(C)CCCCC1`, the molecule was called inactive.
